Common to all, as to set-up: scale not given: direction of the effect not stated beside the values
Assay [1] addresses Protein translocase subunit SecA (Escherichia coli (strain K12)) (UniProt P10408). Nature of the assay: Assay to Identify E. coli SecA ATPase Inhibitors. The class given is functional. To be noted: 30 µM.
For assay [2], the target named is T1, Ubiquitin-activating enzyme e1, putative (Leishmania donovani (strain BPK282A1)) (UniProt E9BSI1).
T1 sequence (whole entry): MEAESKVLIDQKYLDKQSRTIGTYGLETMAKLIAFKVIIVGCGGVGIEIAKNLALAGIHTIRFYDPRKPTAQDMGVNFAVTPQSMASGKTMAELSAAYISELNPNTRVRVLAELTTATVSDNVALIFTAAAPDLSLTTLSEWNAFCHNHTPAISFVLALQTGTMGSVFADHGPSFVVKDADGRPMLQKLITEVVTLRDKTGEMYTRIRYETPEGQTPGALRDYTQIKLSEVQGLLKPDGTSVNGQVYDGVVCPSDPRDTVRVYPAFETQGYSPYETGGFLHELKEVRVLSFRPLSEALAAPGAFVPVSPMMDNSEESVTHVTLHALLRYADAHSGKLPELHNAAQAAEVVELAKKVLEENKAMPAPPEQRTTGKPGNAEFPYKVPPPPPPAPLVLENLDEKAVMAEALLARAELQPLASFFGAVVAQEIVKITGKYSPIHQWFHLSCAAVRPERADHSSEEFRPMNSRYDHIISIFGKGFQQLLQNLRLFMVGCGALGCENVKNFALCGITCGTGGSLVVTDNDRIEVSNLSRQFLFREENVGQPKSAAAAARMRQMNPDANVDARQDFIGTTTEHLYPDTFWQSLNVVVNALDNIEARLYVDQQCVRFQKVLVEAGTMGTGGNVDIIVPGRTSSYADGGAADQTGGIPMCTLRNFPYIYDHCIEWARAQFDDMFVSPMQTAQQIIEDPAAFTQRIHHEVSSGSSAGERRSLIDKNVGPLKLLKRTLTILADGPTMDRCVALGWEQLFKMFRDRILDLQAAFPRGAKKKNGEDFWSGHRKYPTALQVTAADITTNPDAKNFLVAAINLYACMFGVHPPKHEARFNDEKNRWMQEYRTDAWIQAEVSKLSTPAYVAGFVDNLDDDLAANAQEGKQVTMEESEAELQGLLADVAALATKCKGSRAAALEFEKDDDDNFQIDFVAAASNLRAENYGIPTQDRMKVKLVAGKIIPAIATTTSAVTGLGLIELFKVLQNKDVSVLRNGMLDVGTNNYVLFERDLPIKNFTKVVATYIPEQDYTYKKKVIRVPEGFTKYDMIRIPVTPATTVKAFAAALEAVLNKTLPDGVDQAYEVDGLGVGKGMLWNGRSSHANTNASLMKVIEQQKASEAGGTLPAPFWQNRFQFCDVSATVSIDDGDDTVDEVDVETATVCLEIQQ
Nature of the assay: Leishmania donovani Ubiquitin Activating Enzyme (LdE1). The class given is functional. To be noted: 30 µM.

Assay [3] concerns the target AMP-activated protein kinase, AMPK (Homo sapiens) (UniProt P54646+O43741+P54619+Q9UGJ0+Q9Y478+Q13131+Q9UGI9). Nature of the assay: AMP-dependent Kinase enzyme assay. An in vitro enzyme assay that detects ADP turnover that is directly proportional to AMPK activity. This uses naive AMPK that is activated during the assay with MK-8722. Type of assay: functional. Conditions: 30 µM.

In assay [4] the target is Sialic acid-binding Ig-like lectin 9 (Homo sapiens) (UniProt Q9Y336). Nature of the assay: Hs-Siglec9 ALPHAscreen SOP 20170721. To be noted: 10 µM. A general note: Bead proximity is the source of the signal in Alpha formats.
Another assay has as its system Trypanosoma cruzi. Nature of the assay: Trypanosoma cruzi phosphomannomutase and mannose-1-phosphate guanylyltransferase assay. Conditions: 10 µM. Type of assay: functional.
In assay [5] the target is T2, Arginase-2, mitochondrial (Homo sapiens) (UniProt P78540).
T2 sequence (whole entry): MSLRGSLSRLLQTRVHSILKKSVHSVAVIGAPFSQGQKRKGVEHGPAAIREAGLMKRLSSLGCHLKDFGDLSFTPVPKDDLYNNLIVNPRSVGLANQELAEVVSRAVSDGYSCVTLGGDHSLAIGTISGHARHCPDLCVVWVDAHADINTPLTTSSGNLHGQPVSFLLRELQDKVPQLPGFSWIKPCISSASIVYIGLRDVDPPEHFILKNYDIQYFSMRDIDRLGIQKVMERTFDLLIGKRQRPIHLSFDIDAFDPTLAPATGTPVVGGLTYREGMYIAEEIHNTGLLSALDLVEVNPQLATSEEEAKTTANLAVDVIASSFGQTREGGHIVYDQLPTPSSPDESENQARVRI
In words: in vitro enzyme assay to detect the production of urea directly proportional to the activity of Arginase II. Also: in the data most compounds retested in dose-response had high values. The class given is functional. Conditions: 33.3 µM.

The target in assay [6] is T3, Proteasome subunit beta (Trypanosoma cruzi) (UniProt O96673).
T3 sequence (whole entry): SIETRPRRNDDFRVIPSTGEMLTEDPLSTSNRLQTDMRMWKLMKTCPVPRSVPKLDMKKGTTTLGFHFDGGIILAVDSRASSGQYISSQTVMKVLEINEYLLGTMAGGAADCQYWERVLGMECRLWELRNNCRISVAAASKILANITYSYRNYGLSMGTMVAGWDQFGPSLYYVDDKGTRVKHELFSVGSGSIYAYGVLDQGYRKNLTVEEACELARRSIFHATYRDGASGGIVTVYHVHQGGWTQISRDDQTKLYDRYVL
In words: Trypanosoma cruzi proteasome chymotrypsin-like activity (TcProtChymo) assay. Also: in the data most compounds retested in dose-response had high values. Type of assay: functional. Conditions: 9.37 µM.

For another assay, the species on record is Homo sapiens. Nature of the assay: To identify inhibition of the IFN signalling (Jak-Stat) pathway via expression of an eGFP reporter gene under the control of an IFN-stimulated response element (ISRE) containing MxA promoter. The class given is functional. Conditions: 30 µM. For orientation: Reporter assays use an easily measured gene product as a stand-in for the process of interest.

For assay [7], the target named is T4, Tyrosyl-tRNA synthetase, putative (Trypanosoma cruzi (strain CL Brener)) (UniProt Q4DSP6).
T4 sequence (whole entry): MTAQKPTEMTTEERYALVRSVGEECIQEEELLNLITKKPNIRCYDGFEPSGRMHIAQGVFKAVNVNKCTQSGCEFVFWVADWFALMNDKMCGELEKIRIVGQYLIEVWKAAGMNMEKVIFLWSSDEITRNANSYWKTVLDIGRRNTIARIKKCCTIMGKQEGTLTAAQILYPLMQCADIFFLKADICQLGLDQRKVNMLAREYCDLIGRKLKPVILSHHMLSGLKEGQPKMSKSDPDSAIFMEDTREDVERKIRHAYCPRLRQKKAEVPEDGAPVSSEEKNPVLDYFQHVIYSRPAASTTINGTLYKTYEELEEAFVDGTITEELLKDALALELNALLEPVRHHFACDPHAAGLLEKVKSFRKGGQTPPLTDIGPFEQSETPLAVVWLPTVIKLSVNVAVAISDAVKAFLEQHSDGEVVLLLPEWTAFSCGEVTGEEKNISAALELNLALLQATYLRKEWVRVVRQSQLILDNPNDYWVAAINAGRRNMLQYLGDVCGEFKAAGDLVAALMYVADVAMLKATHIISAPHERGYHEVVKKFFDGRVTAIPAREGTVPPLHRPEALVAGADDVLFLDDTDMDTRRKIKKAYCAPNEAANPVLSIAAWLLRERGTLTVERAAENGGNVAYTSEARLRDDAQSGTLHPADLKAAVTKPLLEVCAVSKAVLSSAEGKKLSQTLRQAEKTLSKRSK
Nature of the assay: Trypanosoma cruzi tyrosyl tRNA synthetase (TcYRS) _High Tyrosine SOP. Also: in the data most compounds retested in dose-response had high values. Type of assay: functional. Conditions: 30 µM.

Assay [8] deals with T4, Tyrosyl-tRNA synthetase, putative (Trypanosoma cruzi (strain CL Brener)). In words: Trypanosoma cruzi tyrosyl tRNA synthetase (TcYRS) SOP. Conditions: 30 µM. Type of assay: functional.
For assay [9], the target named is Chromo domain-containing protein 1 (Saccharomyces cerevisiae (strain ATCC 204508 / S288c) (Baker's yeast)) (UniProt P32657). Nature of the assay: ScCHD-1 Enzyme Inhibition Assay. Also: in the data most compounds retested in dose-response had high values. Conditions: 30 µM. Type of assay: functional.

The record followed here is ChEMBL document CHEMBL3988442, “University of Dundee, Small-Polar-MMV Screening Library” (2021).

For some of these results: Entries with a potency or affinity are not part of this list.

Chain of Protein translocase subunit SecA (Escherichia coli (strain K12)) (P10408 whole entry): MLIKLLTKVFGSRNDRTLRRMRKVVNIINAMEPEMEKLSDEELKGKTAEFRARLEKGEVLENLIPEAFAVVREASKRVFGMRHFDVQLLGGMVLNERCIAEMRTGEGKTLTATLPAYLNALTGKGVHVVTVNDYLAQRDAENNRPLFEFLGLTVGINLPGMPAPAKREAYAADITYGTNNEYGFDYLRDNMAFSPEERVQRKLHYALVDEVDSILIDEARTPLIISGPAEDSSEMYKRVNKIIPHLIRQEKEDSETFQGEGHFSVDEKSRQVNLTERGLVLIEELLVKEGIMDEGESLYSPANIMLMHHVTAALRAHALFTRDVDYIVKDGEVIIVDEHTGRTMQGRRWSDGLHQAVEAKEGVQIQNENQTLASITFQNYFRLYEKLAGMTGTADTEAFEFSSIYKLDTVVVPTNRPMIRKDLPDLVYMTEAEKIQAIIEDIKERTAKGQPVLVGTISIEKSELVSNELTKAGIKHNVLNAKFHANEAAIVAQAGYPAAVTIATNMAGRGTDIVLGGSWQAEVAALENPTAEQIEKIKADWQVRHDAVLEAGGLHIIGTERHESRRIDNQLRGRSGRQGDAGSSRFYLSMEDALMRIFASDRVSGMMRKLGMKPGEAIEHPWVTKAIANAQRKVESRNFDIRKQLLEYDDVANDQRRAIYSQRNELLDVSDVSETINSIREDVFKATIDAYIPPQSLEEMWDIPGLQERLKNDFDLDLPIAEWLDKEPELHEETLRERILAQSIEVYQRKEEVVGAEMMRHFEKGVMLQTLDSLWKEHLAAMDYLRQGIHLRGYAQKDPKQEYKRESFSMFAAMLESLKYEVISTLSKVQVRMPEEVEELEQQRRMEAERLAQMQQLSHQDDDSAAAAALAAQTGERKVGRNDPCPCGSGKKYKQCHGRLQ
Chain of Sialic acid-binding Ig-like lectin 9 (Homo sapiens) (Q9Y336 whole entry): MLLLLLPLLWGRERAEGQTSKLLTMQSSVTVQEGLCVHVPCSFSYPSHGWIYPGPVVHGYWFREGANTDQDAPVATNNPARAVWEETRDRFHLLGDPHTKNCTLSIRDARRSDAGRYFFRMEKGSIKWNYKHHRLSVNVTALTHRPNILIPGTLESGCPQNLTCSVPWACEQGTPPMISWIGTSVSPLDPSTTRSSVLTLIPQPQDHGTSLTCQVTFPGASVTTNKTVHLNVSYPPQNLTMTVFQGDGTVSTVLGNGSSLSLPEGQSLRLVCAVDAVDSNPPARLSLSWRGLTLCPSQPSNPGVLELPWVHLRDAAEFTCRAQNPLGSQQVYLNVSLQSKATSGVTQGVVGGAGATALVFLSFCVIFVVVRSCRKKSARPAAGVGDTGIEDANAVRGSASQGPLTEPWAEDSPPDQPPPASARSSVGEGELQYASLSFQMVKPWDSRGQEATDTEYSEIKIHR
Chain of Chromo domain-containing protein 1 (Saccharomyces cerevisiae (strain ATCC 204508 / S288c) (Baker's yeast)) (P32657 whole entry, the tested form may be a part): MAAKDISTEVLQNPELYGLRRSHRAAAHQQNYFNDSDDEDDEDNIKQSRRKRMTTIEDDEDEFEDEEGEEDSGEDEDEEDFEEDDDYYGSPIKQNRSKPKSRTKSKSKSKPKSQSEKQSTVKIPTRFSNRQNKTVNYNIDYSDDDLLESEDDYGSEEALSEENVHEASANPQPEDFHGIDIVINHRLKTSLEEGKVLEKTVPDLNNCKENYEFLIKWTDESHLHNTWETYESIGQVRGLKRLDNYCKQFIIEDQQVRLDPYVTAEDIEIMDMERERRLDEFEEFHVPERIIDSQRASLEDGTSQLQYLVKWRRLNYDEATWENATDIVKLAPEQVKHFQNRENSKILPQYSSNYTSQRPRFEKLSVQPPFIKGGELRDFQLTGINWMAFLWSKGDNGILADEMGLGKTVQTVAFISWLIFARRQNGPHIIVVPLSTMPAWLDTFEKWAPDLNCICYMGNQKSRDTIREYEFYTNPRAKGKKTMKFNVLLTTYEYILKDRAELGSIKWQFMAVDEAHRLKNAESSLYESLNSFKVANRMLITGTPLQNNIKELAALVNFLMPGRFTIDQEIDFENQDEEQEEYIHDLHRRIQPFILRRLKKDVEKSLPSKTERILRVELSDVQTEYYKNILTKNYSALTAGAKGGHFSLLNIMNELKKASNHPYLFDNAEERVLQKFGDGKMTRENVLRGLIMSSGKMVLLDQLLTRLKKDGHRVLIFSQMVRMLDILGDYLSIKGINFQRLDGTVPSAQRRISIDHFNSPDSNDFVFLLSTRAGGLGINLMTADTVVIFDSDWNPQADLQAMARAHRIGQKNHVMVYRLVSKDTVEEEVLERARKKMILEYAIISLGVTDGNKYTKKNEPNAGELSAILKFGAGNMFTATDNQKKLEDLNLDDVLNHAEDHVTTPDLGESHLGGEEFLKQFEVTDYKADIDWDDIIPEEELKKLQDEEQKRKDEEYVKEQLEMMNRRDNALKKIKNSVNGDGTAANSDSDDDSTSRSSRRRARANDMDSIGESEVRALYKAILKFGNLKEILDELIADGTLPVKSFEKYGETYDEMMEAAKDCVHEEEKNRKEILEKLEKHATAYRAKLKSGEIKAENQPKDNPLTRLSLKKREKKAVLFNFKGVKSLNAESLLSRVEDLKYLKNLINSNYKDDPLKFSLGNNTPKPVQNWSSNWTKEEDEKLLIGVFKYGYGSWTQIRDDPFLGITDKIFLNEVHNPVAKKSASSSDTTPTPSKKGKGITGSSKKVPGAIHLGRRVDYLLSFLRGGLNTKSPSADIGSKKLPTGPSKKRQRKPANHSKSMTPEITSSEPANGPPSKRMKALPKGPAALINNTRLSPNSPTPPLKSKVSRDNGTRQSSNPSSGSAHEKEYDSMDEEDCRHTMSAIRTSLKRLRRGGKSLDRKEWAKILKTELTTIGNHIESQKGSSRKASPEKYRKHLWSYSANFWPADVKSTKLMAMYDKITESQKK

Regarding `Cc1nc(CN2CCC(CNC(=O)Nc3ccccn3)CC2)oc1C`, the Percent Effect in assay [1] is -6.4%; in [2], 2.7%; in [3] it was -0.75%; in assay [4], -0.537%; in the assay with Trypanosoma cruzi, -1.27%; in assay [5], -0.744%. The Percent Effect in assay [6] was -1.46%; in the assay filed under Homo sapiens it was -2.29%; in assay [7], 4.3%; in assay [8], 11.1%; in assay [9], -2.16%.
`Cc1ccc(-c2cc(N)c(=O)n(CC(=O)NCC3CCCCC3)n2)s1`: the Percent Effect in [1] is -3.51%; in assay [2], 9.46%; in [3] it was 11.8%; in [4], -4.16%; with Trypanosoma cruzi, -6.13%; in assay [5], -2.09%. Also, the Percent Effect in assay [6] is 12.3%; in the assay listed under Homo sapiens it was 9.89%; in assay [7], -6.45%; in [8] it was 3.9%; in [9] it was -4.23%.
Consider `Cc1nc(C)n(CC2CN(Cc3cccc(C#N)c3)CCO2)n1` (stereo not drawn), for which the Percent Effect was -0.461% in assay [1]; 13.5% in assay [2]; -1.52% in assay [3]; 2.34% in [4]; 2.74% in the assay with Trypanosoma cruzi; 0.802% in assay [5]. Besides, the Percent Effect is 14.6% in assay [6]; 0.861% in the assay filed under Homo sapiens; -10.3% in assay [7]; 18.5% in [8]; -3.18% in [9].
On to `CN(Cc1cc2c(cc1OC(F)F)OCO2)Cc1nccn1C`, for which the Percent Effect in [1] was -4.78%; in assay [2], 2.7%; in assay [3], -4.36%; in assay [4], 4%; in the assay on Trypanosoma cruzi it was 1.27%; in assay [5], -0.744%. In addition, the Percent Effect is 5.58% in assay [6]; 0.0596% in the assay filed under Homo sapiens; 3.23% in [7]; 6.17% in assay [8]; -1.72% in assay [9].
Take `Cn1ccc(C(=O)N2CCC(Cc3cnc4[nH]ccc4c3)CC2)n1`: the Percent Effect in [1] is -2.94%; in assay [2], 6.76%; in assay [3] it was 13%; in assay [4] it was 2.89%; with Trypanosoma cruzi, -0.395%; in assay [5], 1.16%. Also, the Percent Effect in assay [6] was 7.64%; in the assay listed under Homo sapiens, 7.58%; in [7], 4.3%; in assay [8] it was 14.3%; in assay [9] it was -4.7%.
Consider `Cc1oc(-c2ccsc2)nc1CC(=O)NCCS(C)(=O)=O`, for which the Percent Effect is -3.85% in assay [1]; 5.2% in assay [2]; 2.35% in [3]; 5.36% in [4]; -2.26% in the assay on Trypanosoma cruzi; -4.14% in assay [5]. Besides, the Percent Effect was 9.48% in [6]; 3.37% in the assay listed under Homo sapiens; -1.07% in assay [7]; 6.17% in assay [8]; -2.55% in assay [9].
Take `O=C(CCNc1ncccn1)N1CCCC(n2ccnc2)C1` (stereo not drawn): the Percent Effect in [1] is -7.87%; in assay [2], 6.33%; in assay [3] it was 7.8%; in assay [4] it was -0.356%; with Trypanosoma cruzi, -2.77%; in [5], 0.645%. The Percent Effect in [6] was 9.78%; in the assay filed under Homo sapiens, 12%; in [7], 8.33%; in [8] it was 15.2%; in [9], -20.9%.
Take `CCN(CC)C(=O)CCNC(=O)Cc1nc(-c2ccco2)oc1C`: the Percent Effect in assay [1] is -7.31%; in [2] it was -2.67%; in [3] it was -3.57%; in assay [4] it was -1.71%; in the assay with Trypanosoma cruzi it was -5.75%; in assay [5], -0.521%. Further, the Percent Effect was 17.3% in assay [6]; -3.68% in the assay filed under Homo sapiens; -1.64% in assay [7]; 3.7% in assay [8]; -7.39% in assay [9].
